Mdm2 MdmX PPI: disrupts the human Mdm2-MdmX interaction; SaOS-2 split-luciferase Mdm2/MdmX complementation, luminescence; inhibition, % at 8 µM; 330,000 tested, 3% active; AID 485346;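 active = inhibition of at least 50% at 8 µM in the primary screen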
697 NFkB inh: inhibitors of the PMA/ionomycin-induced NF-kB reporter in 697 B cells | inhibition, % at 4 µM | AID 435022 | 330,000 tested, 0.33% active | 697 B-cell NF-kB luciferase reporter, 16 h; in the data active = inhibition above about 35%
Gli-Sufu antag: blocks Gli-Sufu signaling in a luciferase reporter; 340,000 tested, 0.74% active; Sufu-KO-LIGHT fibroblasts, Gli luciferase reporter luminescence; inhibition, % at 5 µM;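 active = inhibition above about 55%, limit read from the data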;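 note: 0% = DMSO-treated cells and 100% = wells with medium but no cells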
Jurkat NFkB inh: inhibitors of the PMA/ionomycin-induced NF-kB reporter in Jurkat cells; 330,000 tested, 0.53% active; AID 435003; inhibition, % at 4 µM; PMA/ionomycin-induced NF-kB luciferase reporter, luminescence; in the data active = inhibition above about 50%
CSC inhib: cancer stem cell inhibition; AID 2717; inhibition, % at 7.5 µM; 300,000 tested, 1.1% active; cancer stem cell-like cells viability, luminescence; in the data active = inhibition above about 75%; inconclusive = no clear call, values can overlap the other calls; tested in HMLE shEcad cells
aSyn 5UTR inh: 5' untranslated region of α-synuclein, MLPCN primary screen; alpha-synuclein 5'UTR reporter, inhibitor activity; inhibition, % (tested at 7.5 µM); 300,000 tested, 0.82% active; in the data active = inhibition above about 60%; inconclusive = no clear call, values can overlap the other calls;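 note: H4 neuroglioblastoma cells stably carrying SNCA 5'UTR luciferase fusion; 0% = DMSO wells and 100% = positive control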
Mdm2-MdmX conf: confirmation of human Mdm2/MdmX interaction inhibitors; AID 489028; inhibition, % at 8 µM; 10,000 tested, 55% active; shares compounds with Mdm2 MdmX PPI; Mdm2-MdmX binding, luminescent assay; in the data active = inhibition above about 40%
FLuc counter: inhibits full-length luciferase, flagging false Mdm2/MdmX hits; SaOS-2 full-length luciferase counterscreen, luminescence; shares compounds with Mdm2 MdmX PPI; 6,200 tested, 77% active; AID 504607; inhibition, % at 8 µM;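 active = mean inhibition at 8 µM reaching about 37%, which flags the compound as non-specific, limit read from the data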;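 note: p53-null SaOS-2 cells with luciferase driven by a doxycycline-inducible promoter; compound on cells about two nights before reading with doxycycline added after day one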
* marks the source's active call; other numbers are inactive results; ? = inconclusive; . = not tested or not shown. Compounds with a hit are over-represented: about 4.5% of the library has one in this group of screens.

SMILES	Mdm2 MdmX PPI	697 NFkB inh	Gli-Sufu antag	Jurkat NFkB inh	CSC inhib	aSyn 5UTR inh	Mdm2-MdmX conf	FLuc counter
CCCCN(C(=O)COC(=O)CSc1ccc([N+](=O)[O-])cc1)c1c(N)n(CCC)c(=O)[nH]c1=O	9	9	-9	4	1	-3	.	.
O=C(CCCOc1ccc(Cl)cc1Cl)N/N=C/c1ccc(Cl)cc1	-2	14	-2	3	4	-9	.	.
O=C(COC(=O)c1ccccc1[N+](=O)[O-])c1ccc2c(c1)OCO2	53*	-21	-20	-33	-12	-187	83*	148*
CC1=NOC(=O)/C1=C\c1ccc(-c2cc(Cl)ccc2Cl)o1	100*	-2	-14	36	87*	-2	16	.
O=C1CN(C(=O)COc2ccc(F)cc2Br)c2ccccc2N1	18	10	-7	1	-9	-47	.	.
CCOc1ccc(-c2nnn(CC(=O)NCc3ccc(OC)cc3)n2)cc1OCC	62*	-6	-3	-3	1	17	16	.
CCCn1c2ccccc2c2cnn(CC(=O)N3CCN(C4CCCCC4)CC3)c(=O)c21	55*	2	4	13	1	-2	30	.
O=C(NCc1ccccc1)c1ccc(Cl)cc1	5	8	-4	3	-9	-3	.	.
CN(C(=O)c1cccc(NC(=O)Cc2cccc(NC(=O)C3CCN(C(=O)C4CCCC4)CC3)c2)c1)C1CC1	.	.	2	.	.	.	.	.
O=C(NC(=O)c1ccc(C(F)(F)F)cc1)Nc1ccc(-c2cnco2)cc1	56*	9	1	29	2	17	8	.
COc1cc(CNCc2ccccn2)ccc1OCC(=O)NC(C)(C)C	-45	-60	14	35	-6	8	.	.
O=C(O)c1ccccc1/C=N/NC(=S)NCc1ccccc1	13	9	-2	3	-6	3	.	.
CCn1c(=O)cc(SCC(=O)Nc2ccc(C)cn2)c2ccccc21	100*	16	-218	15	64	4	70*	143*
FC(F)Oc1ccc(C2=Nn3c(nnc3-c3ccccc3Cl)SC2)cc1OCC1CC1	-8	-52	4	7	.	.	.	.
COc1ccc(OC)c(-c2nc(C(=O)NC3CCN(Cc4ccccc4)CC3)cc3c2[nH]c2ccccc23)c1	50*	-8	9	4	-1	-5	20	.
CCOC(=O)N1CCN(S(=O)(=O)c2ccc(C(=O)Nc3nnc(CC)o3)cc2)CC1	8	-24	2	11	.	11	.	.
Cc1cccc(NCc2ccc(O)c3ncccc23)c1C	74*	-37	-3	34	-6	?	73*	42*
O=C(Nc1nnc(-c2ccc(F)cc2)o1)c1cc(Cl)sc1Cl	62*	19	30	4	.	3	38	38*
O=[N+]([O-])c1cccnc1S(=O)(=O)c1ccccc1	92*	12	10	34	16	-7	65*	58*
CN(C)NC(=O)C12CCC(C)(C(=O)O1)C2(C)C (centres undefined)	3	11	-2	3	-5	-4	.	.
CCOC(=O)N1CCN(S(=O)(=O)c2ccc(C(=O)NNc3nc4c(C)cccc4s3)cc2)CC1	53*	6	-1	3	.	50	41*	47*
CCN(CC)S(=O)(=O)c1cc(OC)ccc1N=Nc1ccc(O)c2ncccc12	74*	8	23	16	94*	?	73*	36
COc1ccc(/C=N/Nc2nnc(-c3ncc[nH]3)c3ccccc23)cc1	52*	-7	-35	-71	18	-203	-4	.
CCCS(=O)(=O)c1nc(S(=O)(=O)c2ccc(C)cc2)c(N2CCN(C)CC2)s1	18	5	16	24	-4	-69	.	.
COc1ccc(NC2CS(=O)(=O)CC2NCc2ccccc2)cc1 (centres undefined)	-8	6	1	-11	-18	16	.	.
